{"source": "PubChem BioAssay (NCI)", "note": "This is part of a sample that, as a whole, favours compounds with a hit. Of some 83,000 tested, about 20% had one in any assay.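 Growth was measured after 48 h exposure to one concentration of compound in 96-well plates. Values under 10 count as active.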 Activity calls are given as the source filed them."}
{"test_system": "SW-620 colon", "assay": "NCI-60 one-dose screen, 48 h (100 = growth as untreated, 0 = no growth, -100 = all killed)", "settings": "10 µM unless noted", "description": "Growth inhibition of the SW-620 human tumor cell line is measured as a screen for anti-cancer activity. Cells are grown in 96 well plates and exposed to the test compound for 48 hours. Compounds are tested at a single concentration, which is 10^-5 M for most compounds. The reported endpoint is percent growth (GI% or GIPRCNT), where numbers from 0 - 100% represent growth inhibition, and numbers from -100% - 0 represent cell death. For example, a value of 40 represents 60% growth inhibition. A value of 0 means no net growth occurred over the course of the experiment. A value of -40 indicates 40% of cells at the beginning of the experiment died by the end of the experiment. A value of -100 means all cells are dead at the end of the experiment.\nNCI-60 Human Tumor Cell Lines Screen was performed using the standard one-dose NCI protocol, which is described in more detail at https://dtp.cancer.gov/discovery_development/nci-60/default.htm.\nCompounds with GIPRCNT values below 10 were considered active. Activity score was based on GIPRCNT using the following formula: […]\nScore is 0 for GIPRCNT values of 100 or above, 50 for GIPRCNT values of 0, and 100 for GIPRCNT values of -100."}
{"smiles": "Cc1nc2ncccc2nc1Nc1ccc(S(=O)(=O)Nc2cncs2)cc1", "growth": "102% (inactive)"}
{"smiles": "CN1CCN(Cc2ccc(NC(=O)c3nc4ccc5[nH]ncc5c4c4c3CCC4)cc2C(F)(F)F)CC1", "growth": "-56.2% (active)"}
{"smiles": "COc1cccc(/C=C2\\Oc3cc(OCCCN4CCCC4)ccc3C2=O)c1OC", "growth": "98.6% (inactive)"}
{"smiles": "Cc1c(C(=O)/C=C/c2csc3ccccc23)[n+](=O)c2ccccc2n1[O-]", "growth": "26.3% (inactive)"}
{"smiles": "N/C(=N\\C(N)=N\\c1nc2ccccc2s1)c1cccc(Br)c1", "growth": "102% (inactive)"}
{"smiles": "COc1ccc(/C=C/c2c(C(C)=O)c(C)nc3ccccc23)cc1", "growth": "86.8% (inactive)"}
{"smiles": "COc1cccc(CC(C)=C(c2ccc(OCCN3CCCCC3)cc2)c2ccc(OCCN3CCCCC3)cc2)c1", "growth": "-71.2% (active)"}
{"smiles": "CC(C)(C)n1cc(-c2ccnc(NCCNS(=O)(=O)c3ccc(C(F)(F)F)cc3)c2)c(-c2cccc(O)c2)n1", "growth": "25.9% (inactive)"}
{"smiles": "C=C1CCC2C3(C)COC(C)(C)OC3CCC2(C)C1C/C=C1/C(=O)OCC1Oc1ccccc1OC", "note": "(stereo not given)", "growth": "21.4% (inactive)"}
{"smiles": "O=C(O)Cc1cccc(=O)c(O)c1C(=O)O", "growth": "106% (inactive)"}
{"smiles": "CC(C)(C)N1CCC1C(N)=O", "note": "(stereo not given)", "growth": "97.7% (inactive)"}
{"smiles": "FC(F)(F)c1cccc(-c2cn3c(ccc4ccccc43)n2)c1", "growth": "89.5% (inactive)"}
{"smiles": "C=C1C(=O)O[C@H]2[C@H]1CC/C(Cn1cc(CNC(=O)c3cc4ccccc4[nH]3)nn1)=C\\CC[C@@]1(C)O[C@@H]21", "growth": "-32.5% (active)"}
{"smiles": "CCC(C)/C(=C\\C#N)NCCCN/C(=C/C#N)C(C)CC", "note": "(stereo not given)", "growth": "107% (inactive)"}
{"smiles": "Cc1ccc(NS(=O)(=O)c2cc(C)ccc2C)cc1", "growth": "19.9% (inactive)"}
{"smiles": "CC(C)CSc1nc(NN)c(C#N)c(-c2ccccc2)n1", "growth": "99.3% (inactive)"}
{"smiles": "CN(C)CCCN(c1nc(C(Cl)(Cl)Cl)ns1)c1nc(C(Cl)(Cl)Cl)ns1", "growth": "35.1% (inactive)"}
{"smiles": "CN(C[C@H]1Cc2c(cccc2N2CCN(c3ncccn3)CC2)CN1)[C@H]1CCCc2cccnc21", "growth": "31.3% (inactive)"}
{"smiles": "O=C1c2c(c3c4ccccc4n(CCCCCCBr)c3c3[nH]c4ccccc4c23)C(=O)N1O", "growth": "15.1% (inactive)"}
{"smiles": "COC(=O)c1nc(-c2ccccc2)oc1S(=O)(=O)N1CCN(c2cccc(Cl)c2)CC1", "growth": "61.7% (inactive)"}
{"smiles": "CN(CCCCN(C[C@H]1Cc2ncccc2CN1)[C@H]1CCCc2cccnc21)C1CCC(F)(F)CC1", "growth": "98.7% (inactive)"}
{"smiles": "O=C(Nc1cccc(-n2cc(-c3ccncc3)c(-c3ccc(Cl)c(O)c3)n2)c1)c1ccccc1", "growth": "76.9% (inactive)"}
{"smiles": "CC(C)(C)n1cc(-c2ccnc(NCCCNS(=O)(=O)c3cccc(F)c3)c2)c(-c2cccc(O)c2)n1", "growth": "24.5% (inactive)"}
{"smiles": "O=S1(=O)CCC(N(/N=C/c2ccco2)c2ccccc2)C1", "note": "(stereo not given)", "growth": "95.4% (inactive)"}
{"smiles": "CCCOC(=O)n1cccc1", "growth": "102% (inactive)"}
{"smiles": "C=C1CCC2C(C)(CO)C(O)CCC2(C)C1C/C=C1/C(=O)OCC1O/C=C/c1ccccc1", "note": "(stereo not given)", "growth": "5.82% (active)"}
{"smiles": "O=C(N/N=C/C=C\\c1ccccc1)C(=O)N/N=C/C=C/c1ccccc1", "growth": "106% (inactive)"}
{"smiles": "Cc1ccc(S(=O)(=O)NCCCNc2cc(-c3cn(C(C)(C)C)nc3-c3cccc(O)c3)ccn2)cc1", "growth": "19.1% (inactive)"}
{"smiles": "COc1ccc(/C=C(\\C#N)c2cc(OC)c3c(c2)OCO3)cc1", "growth": "24.4% (inactive)"}
{"smiles": "C=C1CC2(OC1=O)C(=O)N(CCCN1C(=O)C3(CC(=C)C(=O)O3)c3ccccc31)c1ccccc12", "note": "(stereo not given)", "growth": "-67.4% (active)"}
{"smiles": "S=c1[nH]nc(-c2cc3ccc2CCc2ccc(cc2)CC3)n1-c1ccccc1", "growth": "97.5% (inactive)"}
{"smiles": "COc1ccc(/C=N\\NC(=O)CN2CCN(c3cc4c(cc3F)c(=O)c(C(=O)N/N=C/c3ccc(OC)c(OC)c3)cn4C3CC3)CC2)cc1OC", "growth": "4.64% (active)"}
{"smiles": "Cc1ccc(-c2nc(C(Cl)Cl)n3nc(-c4ccccc4)cc3n2)cc1", "growth": "-22.4% (active)"}
{"smiles": "CC(=O)c1cc2c(N)c(C(=O)Nc3cccc4c3OCCO4)sc2nc1C", "growth": "95.1% (inactive)"}
{"smiles": "COc1cc(-c2nn(-c3cccc(NC(=O)Nc4ccc(Cl)c(Cl)c4)c3)cc2-c2ccncc2)ccc1Cl", "growth": "13.4% (inactive)"}
{"smiles": "CC(NNC(C)c1ccccc1)c1ccccc1", "note": "(stereo not given)", "growth": "96.1% (inactive)"}
{"smiles": "O=C(O)c1cn(C2CC2)c2cc(N3CCN(C(=O)/C=C/c4ccc(Cl)cc4)CC3)c(F)cc2c1=O", "growth": "102% (inactive)"}
{"smiles": "COc1ccc2c(c1)cn1c3ccc(OC)cc3[nH]c(=O)c21", "growth": "-38.9% (active)"}
{"smiles": "CCCCN(CCCC)C(=N)c1ccnc2ccccc12", "growth": "100% (inactive)"}
{"smiles": "COc1ccc(CNCCCN2C(=O)c3ccc4c5c(ccc(c35)C2=O)C(=O)N(CCCNCCCCNCCCN)C4=O)c(OC)c1OC", "growth": "10.8% (inactive)"}
